# Key:
# Experiment in all cases: PBM binding z-score (relative to random genomic background probes); higher = stronger binding; sequences stand for … in GC…GCGATTGACAGCGTAGAATGAAGG
# [1] = system: FXR:RXRa (NR concentration 270 nM, RXRa partner concentration 90 nM)
# Procedure, shortened: (§1)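 For binding z-scores, the reference was random background probes on custom Agilent 4×180K protein-binding microarrays. These arrays were incubated 1 h with ligand-free nuclear receptor dimers in PBS pH 7.4, 2% milk, 0.02% Triton X-100, 1 mM DTT, 0.2 mg/mL BSA and 0.4 mg/ml salmon testes DNA. Fluorescence was scanned after antibody detection of each partner (one per run) and regression-normalized.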
# [2] = system: LXRa:RXRa (NR concentration 270 nM, RXRa partner concentration 90 nM)
# Procedure, shortened: as §1
# [3] = system: LXRa homodimer (NR concentration 270 nM)
# Procedure, shortened: as §1
# [4] = system: LXRb:RXRa (NR concentration 270 nM, RXRa partner concentration 90 nM)
# Procedure, shortened: as §1
# [5] = system: LXRb homodimer (NR concentration 270 nM)
# Procedure, shortened: as §1
# [6] = system: PPARa:RXRa (NR concentration 270 nM, RXRa partner concentration 90 nM)
# Procedure, shortened: as §1
# [7] = system: PPARg:RXRa (NR concentration 180 nM, RXRa partner concentration 90 nM)
# Procedure, shortened: as §1
# [8] = system: PPARg:RXRa 270nM:90nM, anti-RXR (NR concentration 270 nM, RXRa partner concentration 90 nM)
# Procedure, shortened: as §1
# [9] = system: PPARg:RXRa 30nM:10nM, anti-RXR (NR concentration 30 nM, RXRa partner concentration 10 nM)
# Procedure, shortened: as §1
# [10] = system: PPARg:RXRa 90nM:30nM, anti-RXR (NR concentration 90 nM, RXRa partner concentration 30 nM)
# Procedure, shortened: as §1
Sequence,PBM binding z-score [1],PBM binding z-score [2],PBM binding z-score [3],PBM binding z-score [4],PBM binding z-score [5],PBM binding z-score [6],PBM binding z-score [7],PBM binding z-score [8],PBM binding z-score [9],PBM binding z-score [10]
CCTACTGGGCCAAGGTAATTGATCAGTCAAAGCA,-0.458,-0.478,-0.526,-0.461,-0.835,0.508,0.767,1.22,0.0282,0.531
CAAACTAGGTCAAGATCAAAGTCGGTTTGTGCCA,3.58,2.31,0.143,1.67,0.237,4.66,7.62,6.55,4.29,6.19
GATACAGGGTCAGCTAGAGGCCGGAGTATGGAAA,4.48,2.56,-0.44,2.17,-0.594,4.57,3.61,3.41,0.716,2.13
ATCGTAAGGTCGAGGTGAGTATAGAGAAAGGGAA,2.64,1.91,0.0142,1.68,0.624,3.02,1.53,1.72,0.505,1.27
ATCTCTAGGTAAGACTCAGTTCGGTGAAGAACGC,0.336,0.318,0.624,0.144,0.85,-0.0565,-0.0259,0.127,-0.00912,0.104
TAGCCTAGGTCATGGGCCAGGATACCACGCGAAC,4.32,3.44,0.422,2.16,-0.43,4.16,3.93,3.93,1.12,2.85
ATCGAAAGGTCGAAGGTGAGTAAACCCACCCGAA,4.69,3.83,0.284,3.05,0.315,4.88,4.96,5.19,1.91,4.14
CGATCTAGGTCAGAACAGGACAGTGAAGGATGAT,1.41,0.482,-0.161,0.206,-0.143,2.84,4.82,3.88,1.41,2.78
AGAACGAGGGTACGCTGAGTTGATAGCAGAGTAG,-0.315,-0.553,-0.621,-0.739,-0.968,-0.00229,0.661,-0.197,-0.127,-0.289
CCGACTGGGGCAGAAAGTTTACCATACCATCCGG,-0.706,-0.595,-0.267,-0.494,-0.896,-0.213,0.681,0.251,-0.507,-0.116
CCAGACAGGTGAAAGGTTACTCAGTCTGGTACGC,2.37,2.59,0.167,2.26,-0.0595,4.67,7.6,7.17,5.84,7.77
TAGCCTAGGTCATTCGGCCAGTATAGTACGCATC,4.5,3.51,1.18,2.52,0.814,3.48,2.78,2.43,0.539,1.55
